According to PubChem BioAssay (Tox21):
“And” between values parts separate entries of the source, which are not always exact repeats. Identical values can stand only once. Records with an inconclusive call do not appear. Where a call stands in place of a potency, no number is given. The source made the active and inactive calls. Calls follow the shape of the dose curve; as a rule, active = well fitted cell-killing curve with a large enough effect in the repeat runs; inconclusive = weak or mixed curves, or effect the other way; inactive = flat fitted curve, though single readings scatter.

Assay: Human pregnane X receptor (PXR) small molecule agonists, qHTS cell viability counter screen (AID 1346977); also: nearly all actives have a fitted effect of over 50% in size
Settings: PXR-Luc HepG2 viability, CellTiter-Fluor, 24 h; series mostly up to 92.4 µM; activity change, negative = cytotoxicity: at the top concentration
Description: U.S. Tox21 Program National Center for Advancing Translational Sciences [NCATS] NIH Chemical Genomics Center [NCGC] U.S. Environmental Protection Agency [EPA] National Institutes of Environmental Health Sciences [NIEHS] National Toxicology Program [NTP] U.S. Food and Drug Administration [FDA] Tox21 Assay Overview: The human pregnane X receptor (hPXR) regulates the expression of several drug metabolizing enzymes and induction of these proteins is a major mechanism for developing drug resistance in cancer. One such key enzyme catalyzing the drug metabolism is cytochrome P450 3A4 (CYP3A4). Changes in CYP3A4 expression affect drug metabolism, thereby reducing the therapeutic efficacy and altering toxicological response to a drug and which finally causes adverse drug interaction. To screen Tox21 libraries for compounds that activate hPXR-mediated CYP3A4 gene expression, PXR-Luc HepG2 cells were used. Also cytotoxicity of the compounds was tested in parallel by measuring the cell viability using CellTiter-Fluor assay system in the same wells.
Tox21 Assay Protocol Summary: PXR-Luc HepG2 cells were dispensed at 2,000 per well in 5uL of assay medium containing 5% charcoal-stripped FBS into white solid bottom 1536-well plates (Corning Life Sciences, Corning, NY) using a Multidrop Combi (Thermo Scientific, Waltham, MA) dispenser. The assay plates were incubated at 37 C and 5% CO2 for 5hr, and then 23nL of compounds dissolved in DMSO and positive control were transferred using a Pintool station (Wako, San Diego, CA). The assay plates were incubated at 37C and 5% CO2 for 24hr. For cytotoxicity read, after 23hr incubation at 37C, 1uL CellTiter-Fluor reagent (Promega Corporation, Madison, WI) was added to each well of the assay plates using Flying Reagent Dispenser (FRD, Aurora Discovery, San Diego, CA). After 1hr incubation at 37C and 5% CO2, the fluorescence signal was quantified using a ViewLux plate reader (PerkinElmer, Shelton, CT).
Potency is read from the fitted curve at half-maximal effect.

| Structure (SMILES) | Potency | activity change, negative = cytotoxicity |
| --- | --- | --- |
| CNCCCC12CCC(c3ccccc31)c1ccccc12 | 27.3 µM (active) |  |
| CC(=O)Oc1ccccc1C(=O)Nc1ncc([N+](=O)[O-])s1 | 12.4 µM (active) and 16.8 µM (active) |  |
| CCCCC(CC)COP(=O)(OCC(CC)CCCC)OCC(CC)CCCC (stereo not given) | inactive |  |
| CCCC(=O)O | inactive |  |
| COc1cc([C@@H]2c3cc4c(cc3[C@H](O)[C@H]3COC(=O)[C@H]23)OCO4)cc(OC)c1OC | inactive |  |
| COC(=O)Nc1nc2ccc(S(=O)c3ccccc3)cc2[nH]1 (stereo not given) | inactive |  |
| CC(C)=CCCC(C)CCO (stereo not given) | inactive |  |
| O=C(c1ccc(OCCN2CCCCC2)cc1)c1c(-c2ccc(O)cc2)sc2cc(O)ccc12 | 21.7 µM (active) and 24.3 µM (active) and 23.7 µM (active) |  |
| COc1cccc2c1C(=O)c1c(O)c3c(c(O)c1C2=O)C[C@@](O)(C(=O)CO)C[C@@H]3O[C@H]1C[C@H](N)[C@H](O)[C@H](C)O1 | 1.72 µM (active) and 6.68 µM (active) |  |
| CN(C)CCC=C1c2ccccc2CCc2ccccc21 | 44.7 µM (active) and 48.6 µM (active) and 26.6 µM (active) |  |
| NC=O |  | -0.6% (inactive) |
| OC(CCl)CCl | inactive |  |
| CCCc1c(OCCCCc2nn[nH]n2)ccc(C(C)=O)c1O | inactive |  |
| COC(=O)c1ccccc1 | inactive |  |
| O=[N+]([O-])c1ccc2c(c1)Cc1ccccc1-2 | inactive |  |
| c1ccc2cc(Nc3ccc(Nc4ccc5ccccc5c4)cc3)ccc2c1 | inactive |  |
| CC(C)OB(OC(C)C)OC(C)C | inactive |  |
| CC(C)(C)NC(=O)[C@H]1CC[C@H]2[C@@H]3CC[C@H]4NC(=O)C=C[C@]4(C)[C@H]3CC[C@]12C | inactive |  |
| COc1ccccc1/C=C/C=O | inactive |  |
| C[Si](C)(C)O[Si](C)(C)C | inactive |  |

| Structure (SMILES) | Potency | activity change, negative = cytotoxicity |
| --- | --- | --- |
| Cc1ccc(C(=O)c2cc(O)c(O)c([N+](=O)[O-])c2)cc1 | 21.7 µM (active) |  |
| CCCCC/C=C/C=C/C=O | inactive |  |
| O=C(Nc1ccc([N+](=O)[O-])cc1Cl)c1cc(Cl)ccc1O | 1.22 µM (active) and 1.46 µM (active) |  |
| CCCCNS(=O)(=O)c1ccccc1 | inactive |  |
| Cc1c(C(N)=O)cc([N+](=O)[O-])cc1[N+](=O)[O-] | inactive |  |
| O=c1oc(=O)c2cc3c(=O)oc(=O)c3cc12 | inactive |  |
| O=C1c2cccc(O)c2C(=O)c2c(O)cccc21 |  | -29.5% [at 42.5 µM] (inactive) |
| O=C(c1ccccc1)c1ccc(O)cc1O |  | -11.3% (inactive) |
| CCCCCCCCCC(=O)OC | inactive |  |
| COC(=O)C1=C(C)NC(C)=C(C(=O)OCCN(C)Cc2ccccc2)C1c1cccc([N+](=O)[O-])c1 (stereo not given) | 27.1 µM (active) and 26.6 µM (active) |  |
| Nc1ccc(S(=O)(=O)Nc2cnc3ccccc3n2)cc1 | inactive |  |
| CC(C)Oc1ccc2c(=O)c(-c3ccccc3)coc2c1 | inactive |  |
| C[C@]12CCC(=O)C=C1CC[C@@H]1[C@@H]2C(=O)C[C@@]2(C)[C@H]1CC[C@]2(O)C(=O)CO | inactive |  |
| CC(=O)CC/C=C(\C)CCC=C(C)C | inactive |  |
| c1ccc2sc(SSN3CCOCC3)nc2c1 | inactive |  |
| c1ccncc1 | inactive |  |
| O=C(OCc1ccccc1)c1ccccc1O | inactive |  |
| c1ccc2c(c1)c1cccc3ccc4cccc2c4c31 | inactive |  |
| O=C1OC2(c3cc(Br)c(O)c(Br)c3Oc3c2cc(Br)c(O)c3Br)c2c(Cl)c(Cl)c(Cl)c(Cl)c21 | 2.51 µM (active) and 11.7 µM (active) |  |
| c1ccc(Nc2ccccc2)cc1 | inactive |  |
